In ChEMBL document CHEMBL3433997, “St. Jude Leishmania screening dataset” (2016) one finds inhibition data, which are given here for 40 compounds.

The assay concerns the target Glucose transporter (Leishmania mexicana) (UniProt O61059). The experiment in a line: ST_JUDE_LEISH: Cytotoxicity at 2uM final concentration against transgenic Leishmania Mexicana promastigotes LmGT2 that are glucose transport deficient and complemented with the L. Mexicana glucose transporter 2. Activity is measured by DNA content using SYBR green in vitro. The assay is classed as functional.
Regarding `Oc1ccc(CCCNc2nc(NCc3ccccc3-c3ccccc3)nc(NC3CCNCC3)n2)cc1`, the inhibition was -0.11%. The figure for `c1ccc(-c2cc(NCCCCNc3cc(-c4ccccc4)nc4ccccc34)c3ccccc3n2)cc1` is 6.81%; for `CN1CCN(CCCN(Cc2cccc(-c3ccc(CNCc4ccc5c(c4)OCO5)cc3)c2)C(=O)CCC2CCCC2)CC1` it is 34.4%. Turning to `O=[N+]([O-])c1ccc(-c2nc3cc(C4=NC5CCCCC5N4)ccc3[nH]2)cc1` (stereo not given), the inhibition was -4.46%. Consider `CCCN(CCC)CCCN(CCCN(CCC)CCC)c1cc(C)nc(Nc2ccc3cc(Br)ccc3c2)n1`, for which the inhibition worked out at 37.8%. For the compound `Cc1cc(-c2cc(Cl)ccc2Cl)no1`, the inhibition is -0.72%.

For `CN(C)CCOc1cc(NC(=O)Nc2ccc(-c3ccccc3)cc2Cl)ccc1I`, the inhibition is -2.09%. The figure for `COc1ccc(-c2ccc(NC(=O)c3cccc(Cl)c3)cc2)cc1CNC(C)C` is 1.96%; for `CCN1CCC(N2CCC(C(=O)Nc3cccc(-c4cccc(Cl)c4)c3)CC2)CC1` it is 2.7%; for `CCNc1cc(C)nc(Nc2ccc(NC(=O)Cc3ccc(OC)cc3)cc2)n1` it is 4.74%.

In the case of `CCCc1cc(Cc2cnc(N)nc2N)cc(CC)c1O`, the inhibition was 0.25%.

Consider `O=c1cc(N2CCCNCC2)c(Cl)nn1Cc1ccc(NS(=O)(=O)c2ccc(Oc3ccccc3)cc2)cc1`, for which the inhibition amounted to 8.55%. The figure for `COc1ccc(C2CC(=O)C3=C(C2)NC(C)=C(C(=O)OC2CCCC2)C3c2ccc(O)cc2)cc1OC` (stereo not given) is 0.39%; for `O=C(Nc1cccc(-c2ccc(CN3CCC(O)CC3)cc2)c1)c1cccc(Cl)c1` it is 2.17%; for `O=C1Nc2cccc3c2C1(CCCCN1CCC(c2c(-c4ccc(F)cc4)[nH]c4ccccc24)CC1)CCC3` (stereo not given) it is 6.27%.

Turning to `CC(=O)Nc1cccc(C(=O)Nc2ccc(-c3cccc(-c4nc5cc(F)ccc5[nH]4)c3)cc2)c1`, the inhibition turned out to be 5.47%.

For the compound `COc1ccccc1C(C)NCC(=O)Nc1ccccc1Sc1ccccc1` (stereo not given), the inhibition is 1.44%.

Take `CN(C)CCN(C)Cc1cccc(-c2ccc3c(Nc4ccc(F)cc4Cl)ccnc3c2)c1`: the inhibition turned out to be 12.7%. The figure for `CC(C)C[C@@H](C(=O)N[C@@H](CCCCNC(=O)OCc1ccccc1)C(=O)Nc1nccs1)[C@H](C)N(O)C=O` is 0.49%. As for `COc1cccc(NC(=O)CSc2nc(-c3ccccc3Cl)ns2)c1`, the inhibition is 6.13%. With `OC1CCCN(Cc2ccc(-c3ccc(-c4nc5ccccc5[nH]4)cc3)cc2)C1` (stereo not given), the inhibition is 5.37%.

`CCC(C)c1ccc(Nc2nc(C)cc(N(CC)CCCN3CCCCC3)n2)cc1` (stereo not given): the inhibition came out at 1.67%.

Consider `Cc1cc2c(cc1C(F)(F)F)N(C(=O)Nc1ccc(C(=O)NC3CCN(Cc4ccccc4)C3)cc1)CC2` (stereo not given), for which the inhibition turned out to be 4.54%.

`c1cc(CNCC2CCN(CC3CCCCC3)CC2)cc(-n2ccnc2)c1`: the inhibition was determined as 0.1%.

For `O=C(Nc1cccc(-c2ccc(CN3CCNCC3)cc2)c1)c1cccc(Cl)c1`, the inhibition was -2.68%. Regarding `CS(=O)(=O)Cc1ccc(Nc2nccc(NC3CCN(c4nccc(C(F)(F)F)n4)CC3)n2)cc1`, the inhibition is -2.6%. The figure for `Cc1ccc(CNC(=O)[C@H](CCCN)Nc2cc(C)nc(Nc3ccccc3)n2)cc1` is 7.78%; for `CCCCCCCC1=NN2C(=N)C(=Cc3cc(Br)c(OCc4ccc(F)cc4)c(OCC)c3)C(=O)N=C2S1` it is 2.47%; for `CCCNc1ccc2nccc(CCN3CCC(NCc4ccc5c(n4)NC(=O)CS5)CC3)c2n1` it is 8.69%. The figure for `CCOc1c(Br)cc(Br)cc1CNCCCCNc1nc2ccccc2[nH]1` is 3.2%; for `CCN(CC)CCCC(C)Nc1cc(C)nc2cc(Cl)ccc12` (stereo not given) it is 0.08%; for `COc1cc(C(=O)N2CCOC(CCN3CCc4c(c5ccccc5n4C)C3)(c3ccc(Cl)c(Cl)c3)C2)cc(OC)c1OC` (stereo not given) it is -1.26%. The same measure for `COc1ccc2nccc(N(C)CC3(O)CCN(CC(O)c4ccc5c(c4)NC(=O)CS5)CC3)c2n1` (stereo not given): -0.26%; for `c1ccc(-c2cc(NCCCn3ccnc3)nc(-c3cccnc3)n2)cc1`: 0.94%.

With `CC(C)(C)c1ccc(NC(=O)c2ccc(CN3CCCN(Cc4ccc(F)cc4)CC3)cc2)cc1`, the inhibition was 1.74%. The figure for `COc1cc(C(=O)NCCCN2CCN(c3cc(Cl)ccc3OC)CC2)ccc1-c1nc2cc(Cl)c(Cl)cc2[nH]1` is 5.03%. In the case of `O=C(NC1CCN(Cc2ccccc2)C1)c1ccc(Nc2ccc(Br)cc2)nc1` (stereo not given), the inhibition was -1.43%.

For the compound `Cc1ccc(CNC(=O)c2ccc(CN3CCCN(Cc4ccsc4)CC3)cc2)cc1`, the inhibition was 2.87%. The same measure for `CC(C)N(Cc1ccc(-c2ccc(C(F)(F)F)cc2)cc1)C(=O)Cn1c(CCc2cccc(F)c2F)cc(=O)c2ccc(CCCN3CCCCC3)cc21`: 3.61%; for `COc1ccc2nccc(N3CCC(NCCNCc4ccc5c(n4)NC(=O)CO5)C3)c2n1` (stereo not given): 1.15%.

In general, inhibition refers to the relative decrease from the control value, in per cent.
